High-throughput results from PubChem BioAssay.
Tau fibril ThT: qHTS for Inhibitors of Tau Fibril Formation, Thioflavin T Binding | Microtubule-associated protein tau (Homo sapiens), P10636 | recombinant tau K18 P301L, heparin-induced fibrillization, ThT fluorescence | Potency, µM (doses to about 57.4 µM), for the others: top-dose activity, negative = inhibition, usual class: inhibitors | 270,000 compounds, 2.1% hits | AID 1460, 2008; further: nearly all actives have a fitted effect of over 55% in size
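Heparin-induced (20 uM) aggregation of recombinant human K18 P301L tau, 15 uM unlabeled with 0.24 uM labeled, pH 7 acetate buffer, 6 hr at 37 C with compound. Fibrils quantified by 30 uM ThT fluorescence after 1 hr ambient incubation.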
Gal4-VP16 FLuc: VP16 counterscreen qHTS for inhibitors of ROR gamma transcriptional activity. Potency, µM (top dose mostly 53.6 µM), for the others: at the top dose activity, negative = inhibition, hits mostly inhibitors. Drosophila S2 Gal4-VP16 UAS-luciferase, luminescence, 20 h. 310,000 compounds, 3.5% hits. AID 2546, 2010;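 further: Gal4-VP16 expression switched on by copper sulfate through the metallothionein promoter; nearly all actives have a fitted effect of over 50% in size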
Tau fluor cs: Counterscreen qHTS for Inhibitors of Tau Fibril Formation, Fluorescence Polarization; tau K18 P301L Alexa594 fluorescence, heparin fibrillization; Potency, µM (doses to about 57.7 µM), for inactives: at the top dose activity change, negative = decrease; 280,000 compounds, 0.93% hits; further: nearly all actives have a fitted effect of over 55% in size
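Human tau K18 P301L (15 uM unlabeled, 0.24 uM Alexa 594-labeled) in 100 mM sodium acetate pH 7 with 20 uM heparin, 6 hr at 37 C. ThT 30 uM added, 1 hr ambient; Alexa 594 FP and total fluorescence read at 555/632 nm.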
RORgamma inh: qHTS for inhibitors of ROR gamma transcriptional activity; 310,000 compounds, 5.4% hits; Potency, µM (titrated, usually from 53.6 µM), for the others: top-dose activity change, negative = inhibition, actives largely listed as inhibitors; AID 2551, 2010; Drosophila S2 Gal4-RORgamma UAS-luciferase reporter, 20 h; Nuclear receptor ROR-gamma (Mus musculus), P51450; further: nearly all actives have a fitted effect of over 60% in size
Target sequence (P51450 whole entry, looked up, the tested form may be a part): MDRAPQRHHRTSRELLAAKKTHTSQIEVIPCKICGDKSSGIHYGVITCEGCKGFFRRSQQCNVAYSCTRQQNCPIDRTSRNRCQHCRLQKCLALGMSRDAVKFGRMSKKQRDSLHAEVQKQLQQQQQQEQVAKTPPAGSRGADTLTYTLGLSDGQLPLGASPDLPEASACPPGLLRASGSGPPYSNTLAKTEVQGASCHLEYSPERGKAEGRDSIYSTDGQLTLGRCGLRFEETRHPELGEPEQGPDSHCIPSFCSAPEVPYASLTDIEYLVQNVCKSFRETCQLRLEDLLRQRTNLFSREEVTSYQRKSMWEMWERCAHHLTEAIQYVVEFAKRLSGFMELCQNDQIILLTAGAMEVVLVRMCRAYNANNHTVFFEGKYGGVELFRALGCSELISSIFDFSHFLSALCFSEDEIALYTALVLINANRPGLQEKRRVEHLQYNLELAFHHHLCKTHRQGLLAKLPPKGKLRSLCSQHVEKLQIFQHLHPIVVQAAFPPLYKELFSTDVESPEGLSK
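Using a luciferase readout, inhibitors were identified by reduced reporter activity in Drosophila cells coexpressing a copper-inducible Gal4–ROR gamma fusion and UAS-driven Photinus luciferase, incubated 20 hr after 700 uM copper sulfate.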
Tau fibril FP: qHTS for Inhibitors of Tau Fibril Formation, Fluorescence Polarization | Microtubule-associated protein tau (Homo sapiens), P10636 | K18 P301L tau heparin fibrillization, Alexa594 FP, 6 h | Potency, µM (titrated, usually from 57.7 µM), for inactives: at the highest dose activity, negative = inhibition, usual class: inhibitors | 280,000 compounds, 0.39% hits; further: nearly all actives have a fitted effect of over 55% in size
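Human K18 P301L fragment (15 uM unlabeled plus 0.24 uM Alexa 594-labeled) in 100 mM sodium acetate pH 7 with compound, aggregation induced by 20 uM heparin for 6 hr at 37 C. ThT (30 uM) added for 1 hr, then Alexa 594 FP read.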
The depositor's hits bear a star; ? = inconclusive; · = no result shown; [ ] = another dose, or the depositor's remark. Shown are actives, neighbours in structure and some others; about 7.3% of the full set was active somewhere. The call rests on the fitted dose curve; in most records, active means well fitted curve in the direction sought with a large enough effect; inconclusive means small, poorly fitted or top-dose-only effect, or another doubt; inactive means no such curve, though single readings can be large; an effect the other way counts as inactive or inconclusive. On the % scale 0 is the no-effect control and ±100 the full control effect; potency means the concentration at half of the fitted maximal effect.

SMILES	Tau fibril ThT	Gal4-VP16 FLuc	Tau fluor cs	RORgamma inh	Tau fibril FP
Cc1csc(NC(=O)C(NC(=O)c2ccccc2F)C(C)C)n1 (configuration not stated)	5%	0%	2%	9%	-6%
S=c1nccc(-c2ccc(Cl)cc2)[nH]1	?	5µM*	-23%	2.8µM*	?
C/C(=N\NC(=O)C1COc2ccccc2O1)c1ccccn1 (configuration not stated)	-10%	2.8µM*	-4%	1.8µM*	-4%
COc1cc(C2NC(=O)c3c(sc4c3CCN(C)C4)N2)cc(OC)c1OC (configuration not stated)	?	·	2%	·	-3%
COc1ccc(C2(C)NC(=O)N(CC(=O)Nc3ccc(Br)c(C)c3)C2=O)cc1OC (configuration not stated)	·	-1%	·	29%	·
Cc1cc(=O)oc2cc(OCC(=O)N3CCN(C(=O)C4COc5ccccc5O4)CC3)c(Cl)cc12 (configuration not stated)	·	?	·	-11%	·
CCc1ccc(OCc2ccccc2C(=O)Nc2ccc3nc(C)cc(N)c3c2)cc1	?	?	?	11µM*	?
Cc1ccc(CC(=O)Nc2ccc(F)c([N+](=O)[O-])c2)cc1C	-8%	-12%	-29%	28%	7%
CCOC(=O)N1CCc2c(sc3c2C(=O)NC(c2ccccc2)N3)C1 (configuration not stated)	28µM*	-12%	-28%	31%	?
CC(C)(C)Cc1nc2ccccc2n1CCc1ccccc1	-8%	16µM*	-6%	7.9µM*	2%
CCCc1cc(C(=O)N/N=C/c2cccn2C)cs1	·	22µM*	·	11µM*	·
COCCNC(=O)c1ccc(Cn2c(SCC(=O)NC(C)C)nc3ccccc3c2=O)cc1	1%	·	-1%	·	-5%
O=NC1=C(c2c(O)[nH]c3ccccc23)CCCC1	-4%	-1%	2%	-12%	3%
Cc1ccc(C(=O)Nc2ncc([N+](=O)[O-])s2)cc1	·	2µM*	·	0.89µM*	·
COc1ccc(S(=O)(=O)N[C@@H](C)C(=O)OCC(=O)Nc2cc3oc4ccccc4c3cc2OC)cc1	-14%	16µM*	?	?	-7%
Cc1noc(C)c1-c1cncnc1NCCN1CCOCC1	·	29%	·	?	·
Cc1ccccc1OCCNC(=O)CSc1ccc(C(F)(F)F)cc1[N+](=O)[O-]	10%	-4%	-3%	11%	-1%
CCc1ccc(CN(Cc2ccco2)c2cnc(S(C)(=O)=O)nc2C(=O)Nc2ccccc2Cl)cc1	-5%	·	-9%	·	2%
O=C(COc1nsnc1N1CCOCC1)N/N=C/c1ccccc1O	-6%	3.2µM*	-10%	0.71µM*	1%
COc1oc(=O)c2cc(N)ccc2c1Cl	·	14µM*	·	7.9µM*	·
CCC(=O)NC(=S)Nc1ccc(NC(=O)COc2ccc(Cl)c(C)c2)cc1	?	-12%	-19%	4%[10 µM]	-6%
CCOc1ccc(N2C(=O)CS/C2=C(\C(Cl)=C(Cl)Cl)[N+](=O)[O-])cc1	16µM*	5%	?	-4%	?
CS(=O)(=O)Nc1cccc2cccnc12	-13%	7.9µM*	-6%	6.3µM*	-5%
COc1ccc2oc(=O)c(C(=O)Nc3cccc(C(C)=O)c3)cc2c1	·	5.6µM*	·	2µM*	·
CCOC(=O)Cc1csc(N/N=C/c2ccc(C(F)(F)F)cc2)n1	-14%	?	-15%	0.71µM*	5%
C=Cc1ccc(S(=O)(=O)O)cc1	·	6%	·	-13%	·
CN1CCN(NC(=O)/C=C/c2cccc([N+](=O)[O-])c2)CC1	·	6%	·	19%	·
CC(C)c1ccc(C(O)c2nc3ccccc3n2C)cc1 (configuration not stated)	·	-16%	·	-15%	·
CCN1CCN(Cc2ccc(NC(=O)c3ccc(C)c(NC(=O)C(=O)c4c[nH]c5ccccc45)c3)cc2C(F)(F)F)CC1	-14%	?	-24%	13µM*	?
